From PubChem BioAssay (NCATS) come the findings set out here.

A number with no mark means an inactive call. Inconclusive results are not listed. Active and inactive are the calls of the source. The call rests on the fitted dose curve; in most records, active means well fitted curve in the direction sought with a large enough effect; inconclusive means small, poorly fitted or top-dose-only effect, or another doubt; inactive means no such curve, though single readings can be large; an effect the other way counts as inactive or inconclusive.

Assay [1] is described as follows: Cell Viability - H-4-II-E (AID 543).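 Further: cells exposed to compound for 40 hours; on the % scale 0 is the no-effect control and ±100 the full control effect; nearly all actives have a fitted effect of over 35% in size.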 Summed up: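 Here, cytotoxicity is measured in the rat hepatoma line H-4-II-E as loss of intracellular ATP after 40 hr compound treatment, detected by luciferase luminescence.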
Assay [2] is described as follows: Cell Viability - SH-SY5Y (AID 544).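 Further: cells exposed to compound for 40 hours; nearly all actives have a fitted effect of over 55% in size.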 The settings on record: SH-SY5Y neuroblastoma cell viability; viability change, negative = cytotoxic: at 92.2 µM (top of the series). Summed up:
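Cytotoxicity is scored as a concentration-dependent fall in intracellular ATP in human SH-SY5Y cells treated 40 hr in complete culture medium. Potency is expressed as AC50 from a Hill equation fit.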

Assay [3] is described as follows: Cell Viability - Renal Proximal Tubule (AID 545).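 Further: cells exposed to compound for 40 hours; nearly all actives have a fitted effect of over 40% in size.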 A digest of the protocol: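 Primary rat renal proximal tubule cells (1000/well) were treated with compounds for 40 hr at 37 °C in complete medium. Intracellular ATP was measured by CellTiter-Glo luminescence, and AC50 values came from Hill-equation fits of concentration-response data.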
A short description of assay [4]: Cell Viability - Mesenchymal (AID 546).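 Further: cells exposed to compound for 40 hours before reading.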 A digest of the protocol:
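Normal human renal glomerulus-derived kidney mesenchymal cells, 1000 per well in complete medium, were treated with compounds for 40 hr at 37 °C. Viability was read as intracellular ATP by CellTiter-Glo luminescence; AC50 values came from Hill-equation fits of qHTS concentration-response data.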

Assay [5] is described as follows: Cellular Toxicity (caspase-3) HepG2 (AID 654).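 Further: cells exposed to compound for 16 hours before reading; 0% = DMSO alone and 100% = caspase signal from 100 µM tamoxifen.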 Summed up:
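qHTS, HepG2, 1500 cells/well, complete medium; cpd 16 h 37 °C; Caspase-Glo 3/7, 20 min RT; lum. Norm: DMSO vs 100 uM tamoxifen; AC50 Hill fit.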

A short description of assay [6]: Cellular Toxicity (caspase-3) Jurkat (AID 655).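 Further: cells exposed to compound for 16 h at 37 °C before reading.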 Conditions: Jurkat caspase-3 activation, luminescence; caspase-3 activation: at 92.2 µM (top of the series), DMSO = 0%, tamoxifen = 100%. A digest of the protocol: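 Jurkat cells (5000/well) in complete medium were treated with compounds for 16 hr at 37 °C, then Caspase-Glo 3/7 luminescence was read after 20 min at room temperature. Data normalized to DMSO (basal) and 100 uM tamoxifen (100%); AC50 from Hill fit.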

Assay [7] is described as follows: Cellular Toxicity (caspase-3) HUV-EC-C (AID 656). A digest of the protocol:
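HUV-EC-C endothelial cells, 1000/well, were pre-incubated 5 hr at 37°C, then exposed to compounds for 16 hr at 37°C. Caspase-Glo 3/7 luminescence was read after 20 min at room temperature. AC50 came from Hill fits, normalized to DMSO and 100 uM tamoxifen.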

Assay [8] is described as follows: Cellular Toxicity (caspase-3) SHSY5Y (AID 657). A digest of the protocol:
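SH-SY5Y human neuroblastoma cells (1500/well) were treated with compounds for 16 h at 37 °C, then Caspase-Glo 3/7 luminescence was read after 1 h at room temperature. Data normalized to DMSO and 10 uM staurosporine; AC50 from Hill fits.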

The nature of assay [9]: Cellular Toxicity (caspase-3) BJ (AID 658).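 Further: 0% = DMSO basal and 100% = 10 µM staurosporine.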 Summed up: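 Luminescent aminoluciferin-substrate cleavage reports caspase 3/7 activity in normal human BJ fibroblasts after 16 hr compound exposure at 37 °C. Normalized to DMSO (basal) and 10 uM staurosporine (100%); AC50 from Hill fit of concentration-response.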
Assay [10] is described as follows: Cellular Toxicity (caspase-3) MRC-5 (AID 659).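 Further: 0% = DMSO basal and 100% = 10 µM staurosporine.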 Summed up:
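Luminescence from caspase-cleaved aminoluciferin substrate (Caspase-Glo 3/7, 1 hr RT) reports caspase 3/7 activity in MRC-5 lung fibroblasts after 16 hr compound exposure. Normalized to DMSO basal and 10 uM staurosporine as 100%; AC50 from Hill fits.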

Assay [11] is described as follows: Cellular Toxicity (caspase-3) Mesangial (AID 660).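 Further: combined caspase 3 and 7 activity read by Caspase-Glo luminescence; cells exposed to compound for 16 h before the caspase read.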 Conditions: mesangial cells, normalized: DMSO 0%, 100 µM tamoxifen 100%; at 91.7 µM (top of the series). A digest of the protocol:
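Concentration-response qHTS: compound-induced rise in caspase 3/7 luminescence in human mesangial cells after 16 h, normalized to DMSO and 100 uM tamoxifen controls.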

Assay [12] can be described thus: Cellular Toxicity (caspase-3) SK-N-SH (AID 661).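 Further: 0% = DMSO basal and 100% = 10 µM staurosporine.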 A digest of the protocol: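 Caspase 3/7 activation is measured as a luminescence increase from aminoluciferin released by substrate cleavage in SK-N-SH cells after 16 hr compound treatment; values are AC50 from concentration-response curves.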
A short description of assay [13]: Cellular Toxicity (caspase-3) H-4-II-E (AID 663).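 Further: cells exposed to compound for 16 hr before readout.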 The settings on record: H-4-II-E rat hepatoma, scaled: DMSO 0%, 100 µM tamoxifen 100%; at 92.2 µM (top of the series). Summed up: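 Luminescence from caspase-cleaved aminoluciferin substrate, read 20 min after reagent addition, reports caspase 3/7 activation in rat H-4-II-E cells after 16 hr compound exposure. Normalized to DMSO (basal) and 100 uM tamoxifen (100%); AC50 from Hill fits.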

A short description of assay [14]: Cellular Toxicity (caspase-3) Hek293 (AID 664).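 Further: cells exposed to compound for 16 h at 37 °C before readout.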 Conditions: HEK293 caspase-3 activation, DMSO = 0%, 100 µM tamoxifen = 100%; at 92.2 µM (top of the series). Summed up:
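Activation of caspase-3/7 is measured as increased luminescence from cleaved peptide-aminoluciferin substrate in HEK293 cells treated 16 hours at 37 °C. AC50 values come from Hill-equation fits of concentration-response data.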

Assay [15] is described as follows: Cellular Toxicity (caspase-3) N2a (AID 665).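 Further: compound exposure lasted 16 h at 37 °C before readout.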 A digest of the protocol: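 Plated mouse neuroblastoma N2a cells received titrated compounds for 16 h in complete medium. Caspase activity was then detected with a peptide-aminoluciferin luminescent reagent.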
Assay [16] is described as follows: Cellular Toxicity (caspase-3) NIH 3T3 (AID 666). Summed up:
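Concentration-response qHTS in NIH 3T3 mouse fibroblasts scores caspase-3/7 activation as rising luminescence after 16 hr compound exposure. Signals are scaled between DMSO-only and 100 uM tamoxifen.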

Assay [17] is described as follows: Cellular Toxicity (caspase-3) Renal Proximal Tubule (AID 667).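 Further: cells exposed to compound for 16 hours at 37 °C before detection; 0% = DMSO basal and 100% = 10 µM staurosporine.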 Conditions: Potency: caspase-3 activation. A digest of the protocol:
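Primary rat proximal tubule cells, 1000/well, 5 h plating at 37 °C, then compound 16 h at 37 °C. Caspase-Glo 3/7 reagent, 1 h RT, luminescence. Normalized to DMSO (basal) and 10 uM staurosporine (100%); Hill-fit AC50.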

The target in assay [18] is Cytochrome P450 3A4 (Homo sapiens) (UniProt P08684). The assay can be described thus: qHTS Assay for Inhibitors and Substrates of Cytochrome P450 3A4 (AID 884). Further: nearly all actives have a fitted effect of over 50% in size. Further: potency means the concentration at half of the fitted maximal effect. A digest of the protocol: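 20 nM human CYP3A4 with 25 uM Luciferin-PPXE (at KM) in 200 mM KPO4, preincubated 10 min with compound; NADPH regeneration started a 60 min RT reaction. Luciferin detected by luminescence, normalized to 57 uM ketoconazole as full inhibition.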
For orientation: Quantitative high-throughput screening tests each substance at several concentrations.

Assay [19] is described as follows: Cell Viability - LYMP2-001 (AID 921).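 Further: 0% = DMSO only and full inhibition = tetraoctylammonium bromide control wells; nearly all actives have a fitted effect of over 70% in size.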 A digest of the protocol: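 Human lymphoblastoid cells (Coriell), 2500 per well, were preincubated 5 hr at 37 C, then exposed to compounds in complete medium for 24 hr at 37 C. Cellular ATP was read by CellTiter-Glo luminescence; AC50 from Hill fits of concentration-response data.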
Assay [20] concerns the target Cytochrome P450 3A4 (Homo sapiens) (UniProt P08684). The assay can be described thus: qHTS Assay for Activators of Cytochrome P450 3A4 (AID 885). Further: nearly all actives have a fitted effect of over 65% in size. A digest of the protocol: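 Human CYP3A4 (20 nM) with Luciferin-PPXE at 25 uM (its KM) in 200 mM KPO4; 10 min compound preincubation, then NADPH regeneration and 60 min reaction at RT. Luciferin read by luminescence; normalized to 57 uM ketoconazole full inhibition.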

Chain of Cytochrome P450 3A4 (Homo sapiens) (P08684 whole entry, looked up): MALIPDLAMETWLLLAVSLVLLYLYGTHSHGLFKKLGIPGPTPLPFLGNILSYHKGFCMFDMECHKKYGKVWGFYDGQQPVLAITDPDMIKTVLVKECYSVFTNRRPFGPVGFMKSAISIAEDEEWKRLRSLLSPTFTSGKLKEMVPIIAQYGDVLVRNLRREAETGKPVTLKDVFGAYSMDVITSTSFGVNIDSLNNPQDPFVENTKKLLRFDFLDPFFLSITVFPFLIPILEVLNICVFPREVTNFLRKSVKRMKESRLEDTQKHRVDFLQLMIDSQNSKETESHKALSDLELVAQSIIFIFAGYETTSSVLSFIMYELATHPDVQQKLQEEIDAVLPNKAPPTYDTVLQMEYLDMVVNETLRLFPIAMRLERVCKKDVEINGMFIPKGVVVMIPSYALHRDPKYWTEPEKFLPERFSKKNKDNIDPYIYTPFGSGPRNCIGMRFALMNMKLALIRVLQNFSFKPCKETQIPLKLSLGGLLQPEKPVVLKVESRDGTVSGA

Regarding `Cc1cccc(C)c1[N+](=O)[O-]`, the Potency result in assay [1], in assay [2], in [3], in assay [4], in [5] and in assay [17] was “inactive” each time. Besides, the Potency result in [18] and in assay [19] was “inactive” in each case. The caspase-3 activation in [6] is 0.339%; in assay [11] it was 0.452%; in assay [13], -0.326%; in assay [14], -0.173%. Further, the call in [7], in [8], in assay [9], in assay [10], in assay [12] and in assay [15] was inactive. In assay [16], the call was inactive.
Take `O=C(O)CNC(=O)c1ccc(CO)o1`: the Potency result in assay [1], in [2], in assay [3], in assay [4], in assay [5] and in assay [17] was “inactive” throughout. In addition, the Potency result in [18] and in [19] was “inactive” each time. The caspase-3 activation in [6] was -2.47%; in [11], -0.765%; in assay [13], -0.71%; in [14], -0.0261%. Moreover, the compound was called inactive in assay [7], in assay [8], in [9], in assay [10], in [12] and in assay [15]. Also, the compound was classed as inactive in [16].
`O=CNc1ccccc1`: the Potency entry in assay [1], in [2], in [3], in assay [4], in [5] and in [17] was “inactive” throughout. Further, the Potency entry in assay [18] and in assay [19] was “inactive” throughout. Moreover, the caspase-3 activation is 0.613% in assay [6], -0.303% in assay [11], 0.272% in assay [13] and 1.41% in [14]. The outcome in assay [7], in assay [8], in assay [9], in assay [10], in assay [12] and in assay [15] was inactive. The call in assay [16] was inactive.
In the case of `CCCCOCCOCCOCCCC`, the Potency entry in assay [1], in [2], in [3], in assay [4], in assay [5] and in assay [17] was “inactive” throughout. Further, the Potency entry in assay [18] and in assay [19] was “inactive” throughout. For the same compound, the caspase-3 activation in assay [6] is 0.193%; in assay [11], -0.157%; in assay [13], -0.168%; in assay [14], -0.809%. Besides, the outcome in assay [7], in assay [8], in assay [9], in [10], in [12] and in assay [15] was inactive. Besides, in assay [16], the outcome was inactive.
On to `Cc1ccc2c(c1[N+](=O)[O-])C(=O)c1ccccc1C2=O`, for which the Potency result in assay [1], in [2], in [3], in assay [4], in assay [5] and in assay [17] was “inactive” each time. Also, the Potency entry in assay [19] was “inactive”. The caspase-3 activation was -1.22% in [6], -0.888% in assay [11], -1.7% in [13] and -1.55% in assay [14]. The compound was called inactive in assay [7], in [8], in [9], in assay [10], in assay [12] and in [15]. Further, the compound was classed as inactive in assay [16] and in assay [20]. The Potency in [18] was 12.6 µM (active).
Consider `O=C(O)c1c(Cl)cccc1Cl`, for which the Potency result in assay [1], in [2], in assay [3], in [4], in assay [5] and in [17] was “inactive” each time. Further, the Potency entry in assay [18] and in assay [19] was “inactive” throughout. Further, the caspase-3 activation was 0.737% in assay [6], 0.0651% in assay [11], -0.197% in assay [13] and 0.49% in assay [14]. The compound was called inactive in [7], in assay [8], in assay [9], in assay [10], in assay [12] and in assay [15]. Besides, in assay [16], the call was inactive.
